From PubChem
H9c2 protect: modulators protecting cardiomyocytes from myocardial damage | H9c2 cardiomyocytes, H2O2 injury protection, ATPLite, 2 h | protection from H2O2 cell death, % at 20 µM | 0.63% of 360,000 active;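 active = compounds giving at least 50% protection of heart cells from peroxide-induced death in the single-dose screen, raw or plate-pattern-corrected value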;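 also: 0% = DMSO wells with peroxide and 100% = DMSO wells without peroxide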
FAS TE block: FAS thioesterase (human) inhibition; 0.67% of 360,000 active; recombinant FAS-TE, OMFH fluorogenic substrate, fluorescence endpoint; inhibition, % at 15 µM;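 active = compounds whose normalised, plate-corrected inhibition of enzyme fluorescence in the single-dose primary screen is 50% or more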;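 also: 0% = DMSO with enzyme and 100% = substrate without enzyme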
PLCg1 inh: PLC-gamma1 (human) inhibition, primary screen; 0.84% of 370,000 active; inhibition, % at 12.2 µM; AID 720700; P19174; purified PLC-gamma1, fluorogenic substrate, fluorescence; in the data active = inhibition above about 9.5%
PLCb3 inh: inhibitors of human phospholipase C beta3; Purified PLC-beta3, fluorogenic substrate, fluorescence; 0.18% of 370,000 active; inhibition, % at 12.2 µM; in the data active = inhibition above about 11%;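 also: 0% = median of compound wells on plate and 100% = full blocker control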
* marks the source's active call; other numbers are inactive results; i = inactive; nt = not tested or not shown. A selection: hits, their analogues and other compounds. The true share with any hit is near 2.2%.

SMILES	H9c2 protect	FAS TE block	PLCg1 inh	PLCb3 inh
CCOC(=O)[C@]12CCCCC/C=C\1N(CCc1ccc(Cl)cc1)C(=O)[C@H]2CC(=O)N1CCSCC1	nt	nt	1	-1
COc1ccc(Nc2nnc(SCc3cc(=O)n4ccsc4n3)s2)cc1	63*	-4	-54	-74
C=CCN1C(=O)c2[nH]nc(-c3ccccc3)c2C1c1ccc(C)cc1 (stereo unspecified)	nt	nt	4	-1
NNc1ccc([N+](=O)[O-])c2[nH][nH]c(=O)c12	0	-2	23*	-5
COc1ccc(-c2cc3nc(-c4ccccc4)cc(N4CCN(C(C)=O)CC4)n3n2)cc1	80*	17	i	i
O=C(NCc1ccccc1)[C@@H]1CCCN1C(=O)[C@H]1CCCN1C(=O)c1ccccc1C(F)(F)F	nt	nt	1	0
CCN(Cc1ccc(OC)c(F)c1)C(=O)/C=C/c1ccc(S(=O)(=O)N2CCOCC2)cc1	-4	13	3	-9
COc1ccc(-n2ncc(S(=O)(=O)c3ccccc3)c2-c2ccc(Cl)cc2)cc1	-6	29	5	3
CC1(C)Cc2c(sc(NC(=O)COc3cccc4ccccc34)c2C#N)C(C)(C)N1	-21	-1	8	-9
Cn1cc(C(=O)c2ccc(Cl)cc2Cl)cc1C(=O)N/N=C(\N)COc1ccc(Cl)cc1	96*	24	3	-8
CC(=O)c1cccc(NC(=O)C(C)OC(=O)Cc2n[nH]c(=O)c3ccccc23)c1 (stereo unspecified)	77*	0	0	-6
COc1cc(C(=O)N/N=C(\C)c2ccccn2)cc(OC)c1OC	58*	-7	-1	-5
CC(=C/c1ccc(C(C)C)cc1)/C=N/NC(=O)c1ccncc1	58*	3	-1	-1
N#CCC[C@H]1CC[C@]2(CCCN(C(=O)c3ccc4ccccc4n3)C2)O1	nt	nt	-1	-1
COc1ccccc1NC(=O)Cn1nnc2sc3c(c2c1=O)CC(C)(C)OC3	3	10	2	-4
c1cc2[nH]snc2c2nc(C3CC3)nc12	86*	-7	-35	-48
COC(=O)[C@]12C[C@H](CC(=O)NCc3cccc4ccccc34)C(=O)N(Cc3ccc4c(c3)OCO4)C1=C[C@H](C(C)(C)C)O[C@@H]2C	nt	nt	-2	-2
Cc1c(Cl)c([N+](=O)[O-])nn1CC(=O)N1CCc2ccccc2C1	8	51*	0	0
CCCCn1c(N)c(Br)c(=O)[nH]c1=O	55*	-5	0	-5
C[C@]12C(=O)N(c3cccc(Cl)c3)C(=O)N1[C@H]1c3ccccc3OC[C@@H]1[C@H]2c1ccccc1	-2	76*	nt	nt
Cc1nc2ccccc2c(=O)n1/N=C/c1ccc2ccccc2c1O	57*	20	nt	nt
Cc1cccc(-n2[nH]c(C)c(C=Nc3ccc4[nH]c(=O)[nH]c4c3)c2=O)c1	56*	-4	-2	-2
COc1ccc(C(=O)Nc2cccc(/C(C)=N/NC(=O)c3ccc([N+](=O)[O-])c(C)c3)c2)cc1OC	95*	8	4	1
CCCCc1cc(=O)oc2c(CN3CCCC3)c(O)ccc12	2	-8	i	i
Cc1ccc2cc(C#N)c(N3CCN(C(=O)c4cccs4)CC3)nc2c1	58*	2	-3	-9
SMILES	H9c2 protect	FAS TE block	PLCg1 inh	PLCb3 inh
O=C(/C=C/c1ccccc1)c1cc(Br)ccc(=O)c1O	44	8	-15	-19
N=c1c(S(=O)(=O)c2ccccc2)cc2c(=O)n3ccccc3nc2n1C1CCCC1	-4	21	-22	-34
COc1ccc(N2CC(C(=O)Nc3cccc(OC(C)C)c3)CC2=O)cc1 (stereo unspecified)	-5	2	1	-8
O=S1(=O)c2ccc(N3CCN(Cc4ccccc4F)CC3)cc2Oc2ccccc2CN1Cc1cn(Cc2ccc(F)cc2)nn1	nt	nt	-1	3
C/C(Cl)=C\Cn1c(N2CCCCCC2)nc2c1c(=O)n(C)c(=O)n2C	4	-4	4	5
Cc1cc(-c2nn3c(-c4ccccc4)nnc3s2)c2ccccc2n1	64*	9	-3	-8
COc1ccc(NC(=O)CCCc2nc3ccccc3c(=O)[nH]2)cc1Cl	57*	-2	-1	2
COc1ccc(N(CC(=O)N/N=C/c2ccc(N(C)C)cc2)S(=O)(=O)c2ccccc2)cc1	-8	12	-39	-55
Cn1c(=O)c2c(nc(Br)n2Cc2ccc3ccccc3c2)n(C)c1=O	87*	1	1	4
